Screening results from PubChem.
Pol eta inh-1 – inhibitors of human DNA polymerase eta | Q9Y253 | recombinant Pol eta, fluorescent DNA replication assay | Potency, µM (highest dose often 114 µM), for inactives: at the highest dose activity change, negative = inhibition, actives largely listed as inhibitors | 390,000 compounds, 1.2% hits; note: potency is the fitted concentration of half-maximal effect; % is set by controls: 0 for no effect and ±100 for the full control effect
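Fluorescent replication assay: 50 nM final substrate added after a 15 min room-temperature compound preincubation with 10 nM enzyme. Signal taken at 0 min and again at 10 min.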
Pol kappa inh-1 – DNA polymerase kappa (human) inhibition; Q9UBT6; purified Pol kappa, fluorescent DNA synthesis assay, 10 min; Potency, µM (titrated, usually from 107 µM), for the others: top-dose activity, negative = inhibition, usual class: inhibitors; 400,000 compounds, 0.53% hits; AID 588579; note: potency is the fitted concentration of half-maximal effect; % is set by controls: 0 for no effect and ±100 for the full control effect
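Pol kappa 10 nM + cpd, 15 min RT; start w/ substrate 50 nM final; fluorescence kinetic read, 0 and 10 min. Neg ctrl: buffer, no enzyme.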
Pol iota inh – DNA polymerase iota (human) inhibition; Q9UNA4; Pol iota fluorescent replication assay, 10 min; Potency, µM (highest dose often 115 µM), for inactives: at the top dose activity, negative = inhibition, actives largely listed as inhibitors; 390,000 compounds, 1% hits; note: potency is the fitted concentration of half-maximal effect
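Fluorescent replication assay read twice, at 0 min and 10 min after adding 50 nM (final) substrate. Enzyme (10 nM) and compounds were first incubated 15 min at room temperature; enzyme-free buffer wells were negative controls.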
WRN helicase inh-1 – inhibitors of human WRN helicase; WRN helicase unwinding, fluorescent forked duplex, kinetic; AID 651768; Potency, µM (top dose mostly 114 µM), without a hit: at the top dose activity change, negative = inhibition, actives largely listed as inhibitors; 360,000 compounds, 0.46% hits; note: potency is the fitted concentration of half-maximal effect; % is set by controls: 0 for no effect and ±100 for the full control effect; nearly all actives have a fitted effect of over 55% in size
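WRN at 20 nM final was preincubated with compound for 15 min at room temperature; reaction started with 100 nM forked duplex oligonucleotide carrying fluorophore and quencher plus 2 mM ATP (final). Unwinding followed kinetically by red fluorescence (ex 525/em 598 nm).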
POLB inh – inhibitors of human DNA polymerase beta. P06746. Pol beta primer extension/strand displacement, fluorescence kinetic. Potency, µM (top dose mostly 114 µM), inactives show top-dose activity change, negative = inhibition, hits mostly inhibitors. 340,000 compounds, 1.3% hits. AID 485314; note: potency is the fitted concentration of half-maximal effect; % is set by controls: 0 for no effect and ±100 for the full control effect
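Homogeneous kinetic assay of primer extension and strand displacement by 10 nM Pol beta, preincubated 15 min at room temperature with compound before 50 nM substrate (final) was added. Read at 0 and 10 min; four-parameter Hill fit.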
PI5P4Ka inh – inhibitors of human PI5P4K alpha; PI5P4Kalpha enzyme, ADP-Glo luminescence, 60 min; hits give low values; max response, %; 330,000 compounds, 1.2% hits; AID 652105; active = max response of -50% or lower; inconclusive = between -30% and -50%; inactive = -30% or higher; note: value at the top dose of about 77 µM; % is set by controls: 0 for no effect and ±100 for the full control effect
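PI5P4Kalpha ADP-Glo assay; 5 microM ATP final; 60 min RT reaction; HEPES pH 7.4/EGTA/CHAPS, 5% DMSO; controls lacking substrate or enzyme; luminescent end-point.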
TbPGK inh – blocks T. brucei phosphoglycerate kinase; shares compounds with Pol kappa inh-1; TbPGK coupled GAPDH assay, Kinase-Glo luminescence; Potency, µM (doses to about 57.5 µM), for inactives: at the top dose activity change, negative = inhibition, hits mostly inhibitors; 500 compounds, 79% hits; note: potency is the fitted concentration of half-maximal effect; % is set by controls: 0 for no effect and ±100 for the full control effect; nearly all actives have a fitted effect of over 65% in size
POLI cherry-pick – Human Pol iota inhibitor confirmatory assay | shares compounds with Pol kappa inh-1 | Pol iota primer extension, TAMRA/BHQ fluorescence | Potency, µM, hits mostly inhibitors | 1,500 compounds, 77% hits | AID 720496; note: potency is the fitted concentration of half-maximal effect
Pol kappa inh-2 – confirmation of human DNA polymerase kappa inhibitors; shares compounds with Pol eta inh-1; purified Pol-kappa, fluorescent strand-displacement substrate; Potency, µM, hits mostly inhibitors; 920 compounds, 76% hits; note: potency is the fitted concentration of half-maximal effect
Pol eta inh-2 – confirmation of human DNA polymerase eta inhibitors. shares compounds with Pol eta inh-1. Pol eta primer extension, TAMRA/BHQ fluorescence, 10 min. Potency, µM, hits mostly inhibitors. 2,600 compounds, 64% hits. AID 720502; note: potency is the fitted concentration of half-maximal effect
WRN helicase inh-2 – WRN helicase inhibition, cherry-pick retest; shares compounds with WRN helicase inh-1; WRN helicase DNA unwinding, fluorescence kinetic; Potency, µM (series often up to 57.1 µM), without a hit: top-dose activity, negative = inhibition, usual class: inhibitors; 610 compounds, 63% hits; note: potency is the fitted concentration of half-maximal effect; nearly all actives have a fitted effect of over 65% in size
TO DNA binding – counter-screen for WRN helicase inhibitors: DNA binding. thiazole orange DNA binding displacement, fluorescence. AID 720499. Potency, µM (series often up to 57.1 µM), for the others: top-dose activity change, negative = inhibition, usual class: inhibitors. 610 compounds, 10% hits. shares compounds with WRN helicase inh-1;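 note: drop in dye fluorescence marks compound binding to DNA; potency is the fitted concentration of half-maximal effect; % is set by controls: 0 for no effect and ±100 for the full control effect; nearly all actives have a fitted effect of over 60% in size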
BLM helicase inh – blocks human BLM helicase in WRN counterscreen. shares compounds with WRN helicase inh-1. Recombinant BLM helicase DNA unwinding, red fluorescence. Potency, µM (highest dose often 57.1 µM), for inactives: top-dose activity change, negative = inhibition, hits mostly inhibitors. 610 compounds, 60% hits. AID 720503; note: potency is the fitted concentration of half-maximal effect; nearly all actives have a fitted effect of over 60% in size
Target sequence (P54132 whole entry, looked up): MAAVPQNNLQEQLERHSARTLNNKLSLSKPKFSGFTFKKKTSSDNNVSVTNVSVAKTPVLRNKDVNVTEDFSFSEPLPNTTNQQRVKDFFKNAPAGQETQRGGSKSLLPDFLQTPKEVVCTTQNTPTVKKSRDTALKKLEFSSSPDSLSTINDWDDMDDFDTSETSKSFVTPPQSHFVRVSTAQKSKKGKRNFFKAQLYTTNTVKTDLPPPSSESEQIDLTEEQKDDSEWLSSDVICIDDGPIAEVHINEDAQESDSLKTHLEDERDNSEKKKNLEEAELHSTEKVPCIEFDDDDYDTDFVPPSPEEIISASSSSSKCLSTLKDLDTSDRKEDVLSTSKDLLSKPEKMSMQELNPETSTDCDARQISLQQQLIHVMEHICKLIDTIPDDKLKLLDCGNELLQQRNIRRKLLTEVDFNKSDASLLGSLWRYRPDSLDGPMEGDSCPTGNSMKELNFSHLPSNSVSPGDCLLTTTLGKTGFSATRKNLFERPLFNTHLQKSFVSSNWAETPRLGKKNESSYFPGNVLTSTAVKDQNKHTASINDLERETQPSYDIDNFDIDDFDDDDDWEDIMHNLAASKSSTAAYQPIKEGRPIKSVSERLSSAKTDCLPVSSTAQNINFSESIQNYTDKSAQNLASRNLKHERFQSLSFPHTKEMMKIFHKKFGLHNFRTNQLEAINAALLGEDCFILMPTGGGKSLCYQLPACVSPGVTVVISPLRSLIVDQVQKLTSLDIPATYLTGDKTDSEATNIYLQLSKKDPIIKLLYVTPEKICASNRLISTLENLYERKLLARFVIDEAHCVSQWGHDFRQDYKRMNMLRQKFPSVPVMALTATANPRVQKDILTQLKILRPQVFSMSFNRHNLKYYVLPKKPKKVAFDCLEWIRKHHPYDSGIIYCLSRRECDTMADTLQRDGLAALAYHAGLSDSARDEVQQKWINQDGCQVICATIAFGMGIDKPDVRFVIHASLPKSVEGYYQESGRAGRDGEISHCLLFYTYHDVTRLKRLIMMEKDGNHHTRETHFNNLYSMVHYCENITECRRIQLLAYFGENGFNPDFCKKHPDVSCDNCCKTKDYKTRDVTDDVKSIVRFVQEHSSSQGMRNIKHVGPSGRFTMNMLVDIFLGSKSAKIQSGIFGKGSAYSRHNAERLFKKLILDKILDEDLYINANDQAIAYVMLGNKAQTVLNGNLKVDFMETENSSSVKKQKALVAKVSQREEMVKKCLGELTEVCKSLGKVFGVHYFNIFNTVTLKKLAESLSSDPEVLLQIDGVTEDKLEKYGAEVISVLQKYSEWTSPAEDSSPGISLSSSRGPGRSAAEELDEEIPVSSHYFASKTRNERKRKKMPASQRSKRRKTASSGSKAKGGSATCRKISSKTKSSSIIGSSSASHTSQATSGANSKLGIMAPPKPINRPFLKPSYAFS
An asterisk follows results filed as active; i = inactive; u = inconclusive; x = no result given; [ ] = remark or other dose. Most compounds without a hit are left out; they make up all but 2.8% or so of the library. Unless noted, calls come from the whole dose curve; as a rule, active = well fitted curve in the direction sought with a large enough effect; inconclusive = small, poorly fitted or top-dose-only effect, or another doubt; inactive = no such curve, though single readings can be large; an effect the other way counts as inactive or inconclusive.

SMILES | Pol eta inh-1 | Pol kappa inh-1 | Pol iota inh | WRN helicase inh-1 | POLB inh | PI5P4Ka inh | POLI cherry-pick | Pol eta inh-2 | WRN helicase inh-2 | TO DNA binding | BLM helicase inh | others
CCNc1ccc2noc3c2c1C(=O)c1ccccc1-3 | u | 25µM* | 28µM* | 4.2µM* | 20µM* | x | 75* | 76* | 3µM* | i | 7.6µM* | Pol kappa inh-2=67*
COC(=O)C(C(=O)OC)c1ccccc1NC(=O)OCc1ccccc1 | x | x | x | -6% | x | -4 | x | x | x | x | x
O=C1C(Cl)=C(NC(=O)c2ccccc2)C(=O)C(Cl)=C1NC(=O)c1ccccc1 | -10% | -12% | 1.6µM* | 20µM* | -12% | -84* | 24* | 85* | -19% | 22µM* | -26%
CCn1cc2c(n1)-c1c(oc(C(=O)Nc3ccc(Br)cc3F)c1C)CC2 | -11% | -8% | 6% | x | 0% | x | x | x | x | x | x
COc1cc(/C=C/c2nc3ccccc3nc2/C=C/c2cc(OC)c(OC)c(OC)c2)cc(OC)c1OC | x | -19% | 25% | x | x | x | x | x | x | x | x
CN(C)/C=C1\SC(=S)N(c2ccc(Br)cc2)C1=O | u | u | 40µM* | u | u | 0 | 19* | 76* | 24µM* | 3% | 22µM*
Nc1c(/C=C2/C=CC(=O)C(O)=C2)c(=O)nc2sc(CC(=O)N3CCCC3)nn12 | 4µM* | u | 3.2µM* | 40µM* | 7.9µM* | -56* | 24* | 5.4* | x | x | x
Cn1nc2c(c1C(=O)N1CCCC(C(=O)c3cc(F)ccc3F)C1)CCCC2 (stereo unspecified) | -19% | -2%[60.1 µM] | -18% | 2% | 1% | 0 | x | x | x | x | x
COc1cccc2c1C(=O)c1c(O)c3c(c(O)c1C2=O)CC(O)(C(C)=O)CC3OC1CC(O)C(O)C(C)O1 (stereo unspecified) | 25µM* | u | 45µM* | 3µM* | x | -12 | 24* | 34* | 22µM* | 297% | 22µM* | Pol kappa inh-2=75*
CCn1c(SCC(=O)Nc2cccc(OC)c2)nc2c(c1=O)SCC2 | -14% | -10% | 15% | -10% | x | 3 | x | x | x | x | x
COC(=O)c1ccccc1NC(=S)N(Cc1ccc2c(c1)OCO2)Cc1cc2cc(OC)ccc2[nH]c1=O | -13% | -3% | -2% | -29% | -1% | -14 | x | x | x | x | x
O=C(O)c1ccc2nc(-c3ccco3)c(-c3ccco3)nc2c1 | 3.5µM* | 22µM* | u | u | 3.5µM* | u | 4.7* | 3.8* | 4.3µM* | 3.8µM* | 12µM*
